Source: the supplement of paper PMC6089552
Screen size: about 3,200 compounds; about 300 (9.4%) showed activity. Many of the other results were omitted from the sample, so actives are more common in it than they were.

Test system: A673/TR/shEF
Assay: cell viability (LOESS-normalised, relative to median of negative controls) (log2 ratio); higher = more viable cells (less compound effect), active = hit call of the paper (over 3 MAD below the median)
Conditions: treatment time: 72 h
Outline: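 A673/TR/shEF Ewing sarcoma cells were plated at 1,500 per well in 384-well plates and cultured with or without doxycycline, added 24 h before compounds, to induce EWS-FLI1 shRNA knockdown. Library compounds at two or more concentrations, alongside DMSO controls, were applied for three days. Cell viability was measured by CellTiter-Glo luminescence on an Envision reader. Readings were LOESS-corrected per plate, divided by the median of negative controls and log2-transformed, and hits were wells lying at least three median absolute deviations from the median of all screened wells.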

[1] = 0.25 µM, library screen: screen1, EWS-FLI1 expression: high (no doxycycline)
[2] = 0.25 µM, library screen: screen1, EWS-FLI1 expression: low (doxycycline-induced shRNA knockdown)
[3] = 0.25 µM, library screen: screen2, EWS-FLI1 expression: high (no doxycycline)
[4] = 0.25 µM, library screen: screen2, EWS-FLI1 expression: low (doxycycline-induced shRNA knockdown)
[5] = 2.5 µM, library screen: screen1, EWS-FLI1 expression: high (no doxycycline)
[6] = 2.5 µM, library screen: screen1, EWS-FLI1 expression: low (doxycycline-induced shRNA knockdown)
[7] = 2.5 µM, library screen: screen2, EWS-FLI1 expression: high (no doxycycline)
[8] = 2.5 µM, library screen: screen2, EWS-FLI1 expression: low (doxycycline-induced shRNA knockdown)
[9] = 0.025 µM, library screen: screen1, EWS-FLI1 expression: high (no doxycycline)
[10] = 0.025 µM, library screen: screen1, EWS-FLI1 expression: low (doxycycline-induced shRNA knockdown)
[11] = 25 µM, library screen: screen1, EWS-FLI1 expression: high (no doxycycline)
[12] = 25 µM, library screen: screen1, EWS-FLI1 expression: low (doxycycline-induced shRNA knockdown)
[13] = 0.025 µM, library screen: screen2, EWS-FLI1 expression: high (no doxycycline)
[14] = 0.025 µM, library screen: screen2, EWS-FLI1 expression: low (doxycycline-induced shRNA knockdown)
[15] = 0.103 µM, library screen: screen3, EWS-FLI1 expression: high (no doxycycline)
[16] = 0.103 µM, library screen: screen3, EWS-FLI1 expression: low (doxycycline-induced shRNA knockdown)
[17] = 0.308 µM, library screen: screen3, EWS-FLI1 expression: high (no doxycycline)
[18] = 0.308 µM, library screen: screen3, EWS-FLI1 expression: low (doxycycline-induced shRNA knockdown)
[19] = 0.926 µM, library screen: screen3, EWS-FLI1 expression: high (no doxycycline)
[20] = 0.926 µM, library screen: screen3, EWS-FLI1 expression: low (doxycycline-induced shRNA knockdown)
[21] = 2.8 µM, library screen: screen3, EWS-FLI1 expression: high (no doxycycline)
[22] = 2.8 µM, library screen: screen3, EWS-FLI1 expression: low (doxycycline-induced shRNA knockdown)
[23] = 8.3 µM, library screen: screen3, EWS-FLI1 expression: high (no doxycycline)
[24] = 8.3 µM, library screen: screen3, EWS-FLI1 expression: low (doxycycline-induced shRNA knockdown)
[25] = 25 µM, library screen: screen2, EWS-FLI1 expression: high (no doxycycline)
[26] = 25 µM, library screen: screen2, EWS-FLI1 expression: low (doxycycline-induced shRNA knockdown)
[27] = 25 µM, library screen: screen3, EWS-FLI1 expression: high (no doxycycline)
[28] = 25 µM, library screen: screen3, EWS-FLI1 expression: low (doxycycline-induced shRNA knockdown)

Measured: cell viability (log2)

CCCC(C)(COC(N)=O)COC(=O)NC(C)C (centres undefined)
active: [7] -0.0715
inactive: [1] 0.0415 | [2] 0.112 | [3] 0.196 | [4] 0.0672 | [5] 0.137 | [6] 0.151 | [8] 0.121

C[N+]1=Cc2cc3c(cc2CC1)OCO3
inactive: [1] 0.0752 | [2] 0.0244 | [5] 0.15 | [6] 0.0111

COc1ccc([C@H]2Oc3c(I)c(OC)cc(OC)c3C[C@@H]2O)cc1OC
inactive: [1] -0.0318 | [2] 0.027 | [5] 0.0859 | [6] 0.059

N#C/C(=C\c1ccc(O)cc1)C(=O)O
inactive: [1] 0.0465 | [2] 0.0904 | [5] 0.146 | [6] 0.0788

C[C@@H](N)Cc1cnc[nH]1
inactive: [3] 0.0946 | [4] 0.0207 | [7] 0.146 | [8] 0.00233

OC[C@H]1O[C@@H](n2cnc3cc(Cl)c(Cl)cc32)[C@H](O)[C@@H]1O
active: [5] -0.183 | [11] -0.16
inactive: [9] 0.182 | [10] -0.067 | [1] 0.227 | [2] 0.0134 | [6] 0.128 | [12] 0.0669

Cc1cc([C@@H]2CCCN2C)on1
inactive: [3] 0.0967 | [4] 0.135 | [7] 0.0205 | [8] 0.0708

CN1CC[C@]2(CCN3CCc4c(oc5ccccc45)[C@@H]3C2)N(C)C1=O
inactive: [3] 0.195 | [4] 0.0926 | [7] 0.114 | [8] 0.114

CCCCN(CC)c1c([N+](=O)[O-])cc(C(F)(F)F)cc1[N+](=O)[O-]
inactive: [1] 0.116 | [2] 0.132 | [5] 0.0478 | [6] 0.194

ClC1=C(Cl)C2(Cl)C3C(Cl)C=CC3C1(Cl)C2(Cl)Cl (centres undefined)
inactive: [1] 0.152 | [2] 0.0412 | [5] 0.0862 | [6] 0.0598

CC(C)N1C(=O)c2ccccc2NS1(=O)=O
inactive: [1] 0.113 | [2] 0.086 | [5] 0.0391 | [6] 0.0775

C/C=C(/C)C(=O)O[C@H]1C(C)=C2[C@H]([C@@H]1OC(=O)CCCCCCC)[C@@](C)(OC(C)=O)C[C@H](OC(=O)CCC)[C@@]1(O)[C@H]2OC(=O)[C@@]1(C)O
active: [3] -3.16 | [4] -2.76 | [7] -3.49 | [8] -2.81

CN1C(=O)CN=C(c2ccccc2)c2cc(Cl)ccc21
inactive: [1] 0.0871 | [2] 0.0866 | [5] 0.123 | [6] 0.0545

C[C@]12CC[C@H]3[C@@H](CCC4=CC(=O)CC[C@@]43C)[C@@H]1CC[C@@H]2O
inactive: [1] 0.0751 | [2] -0.0159 | [5] 0.0937 | [6] -0.0498

O=c1cccc2n1CC1CC2CN2CCCCC12 (centres undefined)
inactive: [1] 0.16 | [2] 0.0123 | [5] 0.153 | [6] 0.0958

NCCc1cc(O)c(O)cc1O
inactive: [1] 0.0637 | [2] 0.155 | [5] 0.144 | [6] 0.129

CC(=O)OCC1=C(C(=O)O)N2C(=O)[C@@H](NC(=O)CCC[C@@H](N)C(=O)O)[C@H]2SC1
inactive: [3] 0.263 | [4] 0.114 | [7] 0.155 | [8] 0.174

CC[C@@]1(O)C(=O)OCc2c1cc1n(c2=O)Cc2cc3ccccc3nc2-1
inactive: [13] -0.0654 | [14] 0.049 | [16] -0.0714
active: [15] -1.01 | [1] -2.18 | [2] -0.586 | [3] -2.99 | [4] -0.42 | [17] -2.37 | [18] -0.543 | [19] -3.61 | [20] -0.88 | [5] -1.57 | [6] -0.388 | [7] -3.53 | [8] -0.945 | [21] -4.24 | [22] -1.16 | [23] -4.26 | [24] -1.3 | [25] -4.09 | [26] -1.25 | [27] -4.26 | [28] -2.33

C[C@]12CCC(=O)C=C1C=CC1C2CC[C@@]2(C)C1CC[C@@]2(O)CCC(=O)O (some centres undefined)
inactive: [1] 0.0813 | [2] -0.0168 | [5] 0.15 | [6] -0.00183

N[C@@H](Cc1ccc(N(CCCl)CCCl)cc1)C(=O)O
inactive: [1] 0.0874 | [2] 0.0161 | [3] 0.175 | [4] 0.17 | [5] 0.00755 | [6] 0.0488 | [7] 0.22 | [8] 0.172

O=C(O)CCCc1ccc(N(CCCl)CCCl)cc1
inactive: [13] 0.0942 | [14] 0.0711 | [1] 0.0971 | [2] 0.0808 | [3] 0.12 | [4] 0.0418 | [5] 0.142 | [6] 0.131 | [7] 0.101 | [8] 0.11 | [26] 0.0238
active: [25] -0.0762

Cn1c(CCCC(=O)O)nc2cc(N(CCCl)CCCl)ccc21
inactive: [15] 0.058 | [16] 0.0297 | [17] -0.00941 | [18] 0.026 | [19] -0.00645 | [20] 0.00947 | [21] -0.0453 | [22] -0.00369 | [23] 0.00708 | [24] 0.0974 | [27] -0.0533 | [28] 0.0463

CC(=O)CC1CCCCN1 (centres undefined)
inactive: [1] 0.0906 | [2] -0.00634 | [5] 0.0756 | [6] -0.083

CC(=O)O[C@@H]1CC2C(C)(C)[C@H](O)C=C[C@]2(C)C2CC[C@]3(C)C(=CC(=O)O[C@H]3c3ccoc3)[C@@]21C (some centres undefined)
inactive: [1] 0.113 | [2] 0.0781 | [5] 0.222 | [6] 0.195

CCc1cccc(CC)c1N(COC)C(=O)CCl
inactive: [1] 0.0413 | [2] -0.00378 | [5] 0.0617 | [6] 0.0338

CC(C)C(C(=O)OC(C#N)c1cccc(Oc2ccccc2)c1)c1ccc(Cl)cc1 (centres undefined)
inactive: [9] 0.0912 | [10] 0.0926 | [1] 0.0365 | [2] 0.00166 | [5] 0.0694 | [6] 0.0411 | [11] 0.0435 | [12] 0.0476

CC1(C)C(C=C(Cl)Cl)C1C(=O)OC(C#N)c1cccc(Oc2ccccc2)c1 (centres undefined)
inactive: [9] 0.0827 | [10] 0.0478 | [1] 0.102 | [2] -0.0402 | [5] 0.0354 | [6] -0.0899
active: [11] -0.287 | [12] -0.665

CC1(C)[C@H](C(=O)O[C@H](C#N)c2cccc(Oc3ccccc3)c2)[C@@H]1C=C(Br)Br
inactive: [9] 0.0513 | [10] -0.0407 | [1] 0.047 | [2] 0.086 | [5] 0.112 | [6] 0.12 | [11] -0.0163 | [12] 0.0977

CC1(C)C(=O)C=C[C@]2(C)C3CC[C@@]4(C)[C@H](c5ccoc5)C[C@H]5O[C@]54C3[C@H](O)CC12 (some centres undefined)
inactive: [1] 0.0404 | [2] 0.00309 | [5] 0.102 | [6] 0.0462

C[C@H]1C(=O)O[C@@H]2CCN3CC=C(COC(=O)[C@](C)(O)[C@]1(C)O)[C@H]23
inactive: [13] 0.0665 | [14] 0.0541 | [1] 0.00981 | [2] 0.0549 | [3] 0.122 | [4] 0.0363 | [5] 0.0901 | [6] 0.111 | [7] 0.0833 | [8] 0.0416 | [25] 0.0406 | [26] 0.0625

CC1=C(O)C(=O)C=C2C1=CC=C1[C@@]2(C)CC[C@@]2(C)[C@@H]3C[C@](C)(C(=O)O)CC[C@]3(C)CC[C@]12C
active: [5] -1.03 | [7] -4.23 | [8] -0.301 | [25] -4.23 | [26] -3.9
inactive: [13] 0.14 | [14] 0.0632 | [1] 0.0936 | [2] 0.0786 | [3] 0.154 | [4] 0.0872 | [6] 0.0632

Cc1c(O)c(O)cc2c1CC=C1[C@@]2(C)CC[C@@]2(C)[C@@H]3C[C@](C)(C(=O)O)CC[C@]3(C)CC[C@]12C
inactive: [1] 0.102 | [2] 0.0187 | [5] 0.0348 | [6] 0.22

COC(=O)[C@]1(C)CC[C@]2(C)CC[C@]3(C)C4=CCc5c(cc(O)c(O)c5C)[C@]4(C)CC[C@@]3(C)[C@@H]2C1
inactive: [1] 0.0264 | [2] 0.158
active: [5] -1.44 | [6] -0.357

COC(=O)[C@]1(C)CC[C@]2(C)CC[C@]3(C)C4=CC=C5C(=CC(=O)C(O)=C5C)[C@]4(C)CC[C@@]3(C)[C@@H]2C1
inactive: [1] -0.0347 | [2] 0.133
active: [5] -2.91 | [6] -3.05

NCC(CC(=O)O)c1ccc(Cl)cc1 (centres undefined)
inactive: [1] 0.0966 | [2] 0.12 | [3] 0.221 | [4] 0.138 | [5] 0.123 | [6] 0.15 | [7] 0.124 | [8] 0.0836

CCC(N)C(O)c1ccc(O)c(O)c1 (centres undefined)
inactive: [1] 0.161 | [2] 0.0223 | [5] 0.0883 | [6] 0.0282

C[C@]12CC[C@H](O)CC1=CC[C@@H]1[C@@H]2CC[C@]2(C)C(=O)CC[C@@H]12
inactive: [15] -0.0409 | [16] 0.0562 | [1] 0.164 | [2] 0.131 | [3] 0.133 | [4] 0.0866 | [17] 0.0564 | [18] 0.076 | [19] -0.013 | [20] 0.0349 | [5] 0.137 | [6] 0.104 | [7] 0.173 | [8] 0.152 | [21] 0.0481 | [22] 0.0405 | [23] 0.0125 | [24] 0.0569 | [27] -0.0287 | [28] -0.0258
